“And” between values parts separate entries of the source, which are not always exact repeats. Equal entries are not always repeated. The source made the active and inactive calls.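 How the source made its calls, unless noted: active means compounds whose cell count with miR-34 switched on is under 0.7 times the count with it off; inactive means the rest.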
Assays:
[1] = test system: Aerobactin synthetase IucA (Klebsiella pneumoniae); test: IucA aerobactin synthetase inhibitors, biochemical, Tocris library, absorbance (AID 1345561; call rule not given here;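 further: 100% = enzyme without compound and 0% = no enzyme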); conditions: purified IucA enzyme assay, absorbance (OD) read-out; stronger effect = lower value;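 tested at 8 µM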
[2] = sensitizers of A549 cells to miR-34 induction, primary screen, imaging, A549 dox-inducible miR-34, nuclei and caspase counts (AID 1347080); conditions: A549 miR-34 inducible, Hoechst nuclei count, 48 h
[3] = viability rescue of complex I mutant cybrids, primary screen, cell-based, galactose medium, ATP luminescence (AID 1645843;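 active means z-score of at least 1.8 in each of two replicates, scored against plate mean and spread of sample wells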;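 further: positive z means more ATP and so rescue of galactose-driven cybrid death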); conditions: complex I mutant cybrid cells, 72 h, stronger effect = higher value
[4] = stronger effect = lower value, cell number ratio, induced over uninduced
[5] = measured here: relative caspase fold change +Dox/-Dox
[6] = measured here: total cells with miR-34 induction, stronger effect = lower value
[7] = measured here: total cells without miR-34 induction

Row | Structure (SMILES) | remaining activity [1] | fold change [2, 4] | fold change [2, 5] | cell count [2, 6] | cell count [2, 7] | z-score [3]
1 | Cc1c(NC(=O)N2CCOCC2)ccc2c1c1ccccc1n2C(C)C | 122% (inactive) | 0.891 (inactive) | 1.37 | 8260 | 9270 | 1.14 (inactive)
2 | CN(Cc1ccccc1)C(=O)[C@H](Cc1ccc2ccccc2c1)NC(=O)[C@@H]1CCCN1C(=O)Nc1ccccc1[N+](=O)[O-] | 123% (inactive) | 0.972 (inactive) | 1.17 | 5700 | 5860 | 1.83 (active)
3 | CN(CCc1ccc(Cl)c(Cl)c1)CC(O)COc1ccc(NS(C)(=O)=O)cc1 (centres undefined) | 107% (inactive) | 0.951 (inactive) and 0.956 (inactive) | 1.56 and 0.961 | 4180 and 6530 | 4390 and 6830 | 0.67 (inactive)
4 | CC(N)=NCCCC[C@H](N)C(=O)O | 91.3% (inactive) | 0.958 (inactive) | 0.902 | 8960 | 9350 | 0.135 (inactive)
5 | Cc1ccc(OC[C@@H](O)[C@H](C)NC(C)C)c2c1CCC2 | 82.6% (inactive) | 0.94 (inactive) | 1.07 | 8280 | 8800 | -0.36 (inactive)
6 | COc1ccccc1N1CCN(CCCCN2C(=O)CCC2=O)CC1 | 103% (inactive) | 0.855 (inactive) | 0.698 | 8300 | 9700 | -0.25 (inactive)
7 | NCCCCCc1cnc[nH]1 | 118% (inactive) | 0.92 (inactive) | 0.639 | 9140 | 9930 | -0.155 (inactive)
8 | CN1C[C@H]2c3ccccc3Oc3ccc(Cl)cc3[C@@H]2C1 (racemic) | 109% (inactive) | 0.868 (inactive) | 2.03 | 5560 | 6410 | -0.745 (inactive)
9 | Brc1cc2c(cc1[C@H]1Nc3ccccc3[C@H]3C=CC[C@H]31)OCO2 (racemic) | 123% (inactive) | 0.953 (inactive) | 1.69 | 6570 | 6900 | -0.975 (inactive)
10 | CC(C)Oc1cccc(-n2c(CCc3c[nH]c4ccc(Br)cc34)nc3ccccc3c2=O)c1 | 110% (inactive) | 1.07 (inactive) | 0.884 | 6620 | 6200 | -1.18 (inactive)
11 | CCCCc1nn(-c2ccccc2C(F)(F)F)c(=O)n1Cc1ccc(-c2ccccc2S(=O)(=O)NC(=O)c2sccc2C)cc1 | 91.8% (inactive) | 0.921 (inactive) | 1.21 | 7450 | 8080 | 4.89 (active)
12 | CC[C@H](CO)Nc1nc(Nc2cccc(-c3ccccn3)c2)c2ncn(C(C)C)c2n1 | 119% (inactive) | 1.12 (inactive) | 1.35 | 1500 | 1340 | -0.95 (inactive)
13 | CC(O)(C(=O)Nc1ccc(S(=O)(=O)c2ccccc2)cc1)C(F)(F)F (centres undefined) | 125% (inactive) | 0.907 (inactive) and 0.921 (inactive) | 1.29 and 0.986 | 4820 and 7390 | 5310 and 8020 | -0.32 (inactive)
14 | CC1Nc2ccc(Cl)cc2S(=O)(=O)N1 (centres undefined) | 102% (inactive) | 0.919 (inactive) | 0.718 | 8550 | 9300 | 0.035 (inactive)
15 | NC(C(=O)O)c1cc(O)ccc1Cl (centres undefined) | 120% (inactive) | 1.01 (inactive) | 0.855 | 9170 | 9110 | 4.21 (active)
16 | N[C@@H](C(=O)O)c1ccc(C(=O)O)c(C(=O)O)c1 | 95.5% (inactive) | 0.914 (inactive) | 0.832 | 8600 | 9410 | 0.05 (inactive)
17 | OC(c1ccccc1)C1CCN(CCc2ccccc2)CC1 (centres undefined) | 96.8% (inactive) | 0.917 (inactive) | 0.92 | 8660 | 9440 | -0.035 (inactive)
18 | c1ccc2oc(C3=NCCN3)cc2c1 | 116% (inactive) | 0.904 (inactive) | 1.14 | 8470 | 9370 | 0.405 (inactive)
19 | COc1cc(N)c(Cl)cc1C(=O)CCC1CCN(CCNS(C)(=O)=O)CC1 | 97.5% (inactive) | 0.928 (inactive) | 0.69 | 9240 | 9960 | 1.25 (inactive)
20 | COc1ccc(CC(=O)NC(/N=C(\NC#N)Nc2cccc3ncccc23)C(C)(C)C)cc1OC (centres undefined) | 122% (inactive) | 0.95 (inactive) | 1.31 | 9530 | 10000 | 0.08 (inactive)
21 | CCCCNC(=O)[C@@H]1Cc2ccccc2N1C(=O)[C@@H](N)CC | 110% (inactive) | 0.978 (inactive) | 1.76 | 9030 | 9230 | 0.245 (inactive)
22 | Clc1ccccc1CNCC1CCC(CNCc2ccccc2Cl)CC1 (centres undefined) | 103% (inactive) | 0.98 (inactive) | 0.883 | 7550 | 7700 | -0.795 (inactive)
23 | CCn1c(=O)[nH]c2ccccc21 | 111% (inactive) | 0.854 (inactive) | 1.07 | 7770 | 9100 | -0.455 (inactive)
24 | CC[C@]1(O)C[C@H]2CN(CCc3c([nH]c4ccccc34)[C@@](C(=O)OC)(c3cc4c(cc3OC)N(C)[C@H]3[C@@](O)(C(=O)OC)[C@H](OC(C)=O)[C@]5(CC)C=CCN6CC[C@]43[C@@H]65)C2)C1 | 123% (inactive) | 1.06 (inactive) | 0.382 | 1570 | 1480 | -0.65 (inactive)

Source: PubChem BioAssay
